From PubChem BioAssay
HP1b chromo inh: HP1-beta chromodomain-methylated histone interaction inhibition | P83916 | AlphaScreen HP1-beta / biotin-H3K9me3 peptide binding | Potency, µM (highest dose often 114 µM), for inactives: at the highest dose activity change, negative = inhibition, actives largely listed as inhibitors | 390,000 compounds, 0.56% hits | AID 540317; further: potency means the concentration at half of the fitted maximal effect; nearly all actives have a fitted effect of over 70% in size
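HP1-beta protein (50 nM final) preincubated 30 min at room temperature with biotinylated H3(1-18)K9me3 peptide (50 nM) in PBS pH 7.4, 0.01% Tween-20, then compound added for 30 min. AlphaScreen streptavidin donor/nickel chelate acceptor beads (10 ug/mL final), 30 min dark, luminescence read.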
G9a inh: G9a (human) methyltransferase inhibition; Q96KQ7; G9a H3K9 monomethylation, AlphaScreen, 2 h; Potency, µM (titrated, usually from 102 µM), without a hit: top-dose activity, negative = inhibition, usual class: inhibitors; 350,000 compounds, 8.8% hits; AID 504332; further: potency means the concentration at half of the fitted maximal effect; on the % scale 0 is the no-effect control and ±100 the full control effect; nearly all actives have a fitted effect of over 75% in size
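Using a bead-based AlphaScreen, monomethylated H3K9 product from 2 h room-temperature reactions (G9a 20 nM, peptide 500 nM, SAM 20 uM) was detected with 0.5 ug/mL rabbit anti-H3K9me1 antibody.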
CtBP-E1A blk: CtBP/E1A binding inhibition; activity change, % (no concentration beside the values); 340,000 compounds, 0.49% hits; AlphaScreen GST-E1A/His-CtBP binding, 1536-well; hits give low values; in the data active means activity change below about -65%; inconclusive means mostly about -30% to -63%; further: on the % scale 0 is the no-effect control and ±100 the full control effect
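Protein mix (5X: 125 nM each GST-E1A, His-CtBP) was incubated with pinned compound 2 h at 37 deg C in dark, in 50 mM Tris pH 8.0 buffer with 300 mM NaCl. Glutathione donor and nickel acceptor beads followed; AlphaScreen signal read after 1 h.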
JMJD2A Tudor inh: blocks the human JMJD2A Tudor domain; O75164; AlphaScreen JMJD2A-Tudor / H3K4me3 peptide binding; Potency, µM (series often up to 114 µM), for the others: at the top dose activity change, negative = inhibition, most hits filed as inhibitors; 390,000 compounds, 4.4% hits; AID 504339; further: potency means the concentration at half of the fitted maximal effect; on the % scale 0 is the no-effect control and ±100 the full control effect; nearly all actives have a fitted effect of over 50% in size
Six1-Eya2 blk: Six1/Eya2 interaction inhibition | AlphaScreen GST-Six1/His-Eya2 binding, biochemical; hits give low values | activity change, % (no concentration beside the values) | 360,000 compounds, 0.56% hits; in the data active means activity change below about -65%; inconclusive means mostly about -30% to -63%; further: on the % scale 0 is the no-effect control and ±100 the full control effect
Target sequence (O00167 whole entry, looked up): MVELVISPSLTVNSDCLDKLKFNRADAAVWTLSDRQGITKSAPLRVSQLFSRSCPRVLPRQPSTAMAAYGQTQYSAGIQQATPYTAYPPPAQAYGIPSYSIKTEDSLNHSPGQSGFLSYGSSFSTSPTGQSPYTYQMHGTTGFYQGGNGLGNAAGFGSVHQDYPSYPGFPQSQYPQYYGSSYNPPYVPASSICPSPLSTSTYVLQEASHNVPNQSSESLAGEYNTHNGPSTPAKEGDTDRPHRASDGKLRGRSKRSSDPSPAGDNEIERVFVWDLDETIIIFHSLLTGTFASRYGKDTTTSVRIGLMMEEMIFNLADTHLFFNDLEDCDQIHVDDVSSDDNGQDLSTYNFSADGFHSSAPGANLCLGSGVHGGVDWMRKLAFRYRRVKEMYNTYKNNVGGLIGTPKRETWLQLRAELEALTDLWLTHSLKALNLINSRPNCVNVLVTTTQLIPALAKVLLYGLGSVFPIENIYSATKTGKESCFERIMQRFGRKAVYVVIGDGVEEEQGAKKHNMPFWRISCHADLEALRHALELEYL
Target sequence (Q15475 whole entry, looked up): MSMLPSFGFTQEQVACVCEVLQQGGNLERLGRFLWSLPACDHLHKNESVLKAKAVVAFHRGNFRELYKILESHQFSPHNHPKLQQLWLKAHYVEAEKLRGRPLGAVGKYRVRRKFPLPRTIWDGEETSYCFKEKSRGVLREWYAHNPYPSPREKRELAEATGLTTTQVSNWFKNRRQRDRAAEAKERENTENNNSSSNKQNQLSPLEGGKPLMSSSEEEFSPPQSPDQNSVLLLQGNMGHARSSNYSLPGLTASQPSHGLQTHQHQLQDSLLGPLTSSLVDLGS
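AlphaScreen luminescence read after one hour at 37 °C in darkness. Pin-transferred compounds met GST-Six1 and His-Eya2 protein (5X stock 250 nM/500 nM) plus glutathione donor and Ni-chelate acceptor beads (5X, 50 ug/mL).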
BAZ2B inh: blocks human BAZ2B; Q9UIF8; AlphaScreen BAZ2B-H3K14Ac peptide displacement; Potency, µM (titrated, usually from 114 µM), without a hit: top-dose activity change, negative = inhibition, actives largely listed as inhibitors; 360,000 compounds, 4.4% hits; further: potency means the concentration at half of the fitted maximal effect; on the % scale 0 is the no-effect control and ±100 the full control effect; nearly all actives have a fitted effect of over 60% in size
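AlphaScreen displacement of biotin-H3(5-23)K14Ac peptide (50 nM final) from BAZ2B (50 nM final) in PBS pH 7.4, 0.01% Tween-20; complex preformed 30 min RT, then compounds (top 110 uM) 30 min RT, beads 20 min dark.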
The depositor's hits bear a star; ? = inconclusive; . = not tested or not shown; ! = not active in a repeat; [ ] = dose if it differs, or a comment. This is a sample that favours compounds with a hit; in the whole collection about 10% have one here. Unless noted, the call rests on the fitted dose curve; in most records, active means well fitted inhibition curve with a large enough effect; inconclusive means small, poorly fitted or top-dose-only effect; inactive means no such curve, though single readings can be large or run the other way.

SMILES	HP1b chromo inh	G9a inh	CtBP-E1A blk	JMJD2A Tudor inh	Six1-Eya2 blk	BAZ2B inh
O=C(O)c1ccc(/C=N/n2c(C3CCCCC3)n[nH]c2=S)cc1	20.0%	10µM*	8.1	3.55µM*	7.2	-14.0%
N=c1c(S(=O)(=O)c2ccccc2)cc2c(=O)n3ccccc3nc2n1CCCN1CCOCC1	5.2%	79.4µM*	-12.3	-23.6%	-12.9	3.6%
COc1ccc(OC)c2c(C)cc(N3CCN(C(=O)c4ccc(C)cc4)CC3)nc12	-35.6%	?	-5.5	?	10.8	50.1µM*
CCn1c(SCc2ccc(F)cc2Cl)nc(=O)c2c(C(=O)OC)cc(C3CC3)nc21	17.2%[57 µM]	-24.2%[59 µM]	.	-26.6%	.	-12.0%
CSc1ccc(C(c2c(C(=O)O)[nH]c3ccccc23)c2c(C(=O)O)[nH]c3ccccc23)cc1	15.0%	20.6%[0.501 µM]	3.7	-19.3%	-11.2	50.1µM*
CC(C)c1ccc(-c2noc(SCC(=O)N3CCN(c4ccccc4F)CC3)n2)cc1	57.7%	3.9%[59 µM]	.	4.5%	.	7.7%
CCCC1(C)C(C#N)(C#N)C1(C#N)C#N	.	8.91µM*	.	.	.	.
COc1ccc(CCNC(=O)c2ccc3c(c2)ncn3-c2ccc(C(C)C)cc2)cc1OC	-15.2%	?	.	?	.	-26.3%
CCC(C)C(N)C1=NC(C(=O)N[C@@H](CC(C)C)C(=O)N[C@H](CCC(=O)[O-])C(=O)N[C@H](C(=O)N[C@H]2CCCCNC(=O)[C@H](CC(N)=O)NC(=O)[C@@H](CC(=O)[O-])NC(=O)[C@H](Cc3cnc[nH]3)NC(=O)[C@@H](Cc3ccccc3)NC(=O)[C@H]([C@@H](C)CC)NC(=O)[C@@H](CCCN)NC2=O)[C@@H](C)CC)CS1.[Zn+2] (some centres undefined)	12.6µM*	.	2.4	2.82µM*	-3.0	.
Clc1ccc(-c2csc(-c3cccnc3)n2)s1	114.4%	39.8µM*	.	52.8%	15.9	2.7%
COc1ccc(CC(=O)Nc2cc(S(=O)(=O)N3CCOCC3)ccc2N2CCCC2)cc1	.	.	0.3	.	2.3	.
COc1ccc(C(=O)NCc2n[nH]c(=S)n2-c2ccccc2)cc1OC	11.3%	?	5.3	6.31µM*	-0.3	-0.4%
CC(C)(C)c1nnc(NS(=O)(=O)c2ccc([N+](=O)[O-])cc2)s1	-13.2%	10µM*	.	-28.9%	14.2	-2.6%
Cc1cc(C(=O)NCCCn2ccnc2)sc1-c1ccccc1	-4.0%	?	-14.5	?	-21.0	50.1µM*
O=C1c2ccccc2C(=O)N1CCCc1nc(-c2ccccn2)no1	-13.5%	21.6%[59 µM]	3.7	79.4µM*	-2.5	?
COc1cccc(C2C(=O)N(C3CCCCC3)CC(=O)N2CCc2ccc(OC)c(OC)c2)c1 (centres undefined)	16.2%	2.2%[59 µM]	.	-9.8%	.	3.7%
O=[N+]([O-])c1nn(-c2cccc(Cl)c2)n(O)c1=NCc1cccnc1	-20.7%	7.94µM*	18.5	?	-13.8	?
CCCS(=O)(=O)N1CCN(Cc2ccccc2C(F)(F)F)CC1	?	10µM*	8.4	20µM*	1.3	-111.1%
N#C/C(=C/c1cn(Cc2ccc(F)cc2)c2ccccc12)C(=O)Nc1cccc(Cl)c1	27.2%	3.6%[59 µM]	.	-6.2%	.	3.2%
CC[n+]1c(/C=C/C=C2/N(C)c3ccccc3C2(C)C)sc2ccccc21	.	8.91µM*	.	.	.	.
COc1cc(C(=O)N2CC(=O)Nc3ccc(C)cc3C2c2ccc(F)cc2)cc(OC)c1OC (centres undefined)	56.3%	-0.5%[59 µM]	.	-0.3%	.	4.1%
CCc1ccccc1NC(=O)c1nnn(Cc2ccc(Cl)cc2)c1N	26.4%	2.9%[59 µM]	.	-4.0%	.	-13.2%
CCc1cccc(NC(=O)CCS(=O)(=O)c2ccc(C)cc2)c1	26.3%	-27.8%[59 µM]	.	-4.5%	.	7.8%[57.1 µM]
Cc1nc(C)c(C(=O)NNS(=O)(=O)c2ccc([N+](=O)[O-])cc2)s1	6.0%	7.94µM*	6.9	2µM*	0.0	-3.5%
CCCS(=O)(=O)N1CCN(C(=O)c2ccco2)CC1	21.7%	-24.2%	0.8	-5.9%	-3.1	9.3%
SMILES	HP1b chromo inh	G9a inh	CtBP-E1A blk	JMJD2A Tudor inh	Six1-Eya2 blk	BAZ2B inh
COc1ccc2sc(N(CCCN(C)C)C(=O)c3ccc(S(=O)(=O)N(C)Cc4ccccc4)cc3)nc2c1	?	44.7µM*	-27.7	50.1µM*	-27.0	?
O=C(O)c1ncn(Cc2ccc(Br)cc2)c1C(=O)O	47.2%	3.98µM*	-16.7	-99.3%	-29.9	31.6µM*
Cc1cccc(N(CC(=O)Nc2cccc(Cl)c2C)S(C)(=O)=O)c1C	12.4%	-5.0%[59 µM]	.	-18.3%	.	-1.1%
Cc1[nH]n(-c2ccccc2)c(=O)c1C(c1cccc([N+](=O)[O-])c1)c1c(C)[nH]n(-c2ccccc2)c1=O	-27.6%	35.5µM*	-16.8	?	-22.4	28.2µM*
O=C(c1ccc(CSc2nc3ccncc3[nH]2)cc1)N1CCN(c2cccc(Cl)c2)CC1	13.1%	44.7µM*	-29.1	?	-22.8	35.5µM*
C=CCn1c(SCC(=O)c2ccc(F)cc2)nnc1-c1ccc2c(c1)OCO2	36.7%	-8.2%[59 µM]	-0.7	-21.0%	5.7	-13.0%
CCC(C)[C@H]1CNCCN1CCc1cc(C(F)(F)F)cc(C(F)(F)F)c1 (some centres undefined)	25.6%	-19.5%[2.33 µM]	.	-34.5%	12.8	50.1µM*
Cc1sc2ncnc(N3CCC(C(=O)Nc4ccc(Cl)c(Cl)c4)CC3)c2c1C	40.2%	-0.5%[12.7 µM]	-4.9	-5.4%	-0.8	1.0%
COc1ccc(C2/C=C\CN(CC3CC3)C(Cc3ccccc3)C(=O)N2Cc2ccc(F)cc2)cc1 (centres undefined)	28.2%	.	.	-23.4%	.	.
CCOc1ccc(-c2nc3c(c(SCC(=O)N4CCCCC4)n2)Cc2cc(C)ccc2O3)cc1	11.3%	5.7%[59 µM]	.	-13.9%	.	-22.2%
CCOC(=O)c1c(C)c(C(=O)NCc2ccc(Cl)cc2)c(C)n1C	12.3%	-37.7%[59 µM]	.	-12.7%	.	-8.7%
O=C(CCl)N1CCN(S(=O)(=O)c2ccc3ccccc3c2)CC1	40.5%	-16.9%	5.3	-27.1%	5.8	-17.6%
Cn1c2ccccc2c2n[nH]c(=S)nc21	12.4%	.	-78.8*	-20.4%	-83.0*	2.5%
COc1cccc(-c2csc(N3CCN(C(=O)C4CCCCC4)CC3)n2)c1	-25.9%	14.1µM*	-7.9	?	-8.8	?
C=CCn1c(SCC(=O)c2ccc(O)c(O)c2)nnc1-c1cccc(C)c1	-7.6%	?	-2.3	?	-8.8	50.1µM*
COc1ccc(C=Nc2cccc3c(=O)[nH][nH]c(=O)c23)c2ccccc12	13.0%	50.1µM*	-7.5	-26.1%	-6.2	-30.6%
CN(C)c1cccc2c1C(=O)c1ccccc1C2=O	28.2µM*	11.2µM*	-85.1*	44.7µM*	-85.7*	8.91µM*
Cc1ccc(CNC(=O)CCCN2C(=O)CCn3nc(-c4cn(C)c5ccccc45)cc32)cc1	19.0%[57 µM]	3.8%[59 µM]	.	-16.6%	.	-4.0%
O=C(NCc1ccco1)c1cc(-c2cccs2)nc2ccccc12	39.0%	8.6%[59 µM]	-3.5	-29.7%	-2.8	-6.6%
CCN(CC)C(=O)C1CCCN(Cc2ccc(OC)c(C)c2)C1 (centres undefined)	?	-49.3%[12.7 µM]	-10.5	0.891µM*	-8.0	?
